Laboratory results taken from PubChem BioAssay (NCATS).
Results filed as inconclusive are left out. Unmarked numbers belong to inactive results. Calls of active or inactive are those of the source. Calls follow the shape of the dose curve; as a rule, active = well fitted cell-killing curve with a large enough effect; inconclusive = small, poorly fitted or top-dose-only effect; inactive = flat fitted curve, though single readings scatter.

Assay: COV-362 Cancer Cell Toxicity qHTS against the NCATS CANVASS Library (AID 1347352)
Settings: COV-362 viability, CellTiter-Glo luminescence, 72 h; series mostly up to 38.3 µM; activity change, negative = cytotoxicity: at the top concentration
Summary of the method: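 Luminescent ATP read-out (CellTiter-Glo, 15min at room temperature) measures survival after cells face an 11-point compound series for 72 hours at 37 degrees C/5% CO2.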
% is scaled to controls: 0 for no effect and ±100 for the full control effect; potency is read from the fitted curve at half-maximal effect.

| Structure (SMILES) | activity change, negative = cytotoxicity | Potency |
| --- | --- | --- |
| CO[C@H](c1ccccc1)[C@H]1NC(=O)C(C)NC(=O)C(C[C@@H](C)CO)N(C)C(=O)[C@@H](C(O)c2cn(C(C)(C)C3CO3)c3ccccc23)NC(=O)C(C(C)C=C(C)C)NC(=O)C(CC(C)C)N(C)C(=O)C(C(C)C)NC1=O (some centres undefined) | -17% [at 22.9 µM] | – |
| CC1=CC(=O)C2=C(C)C[C@H](O)[C@@H]3[C@H](OC(=O)[C@@H]3C)[C@@H]12 | -7.65% | – |
| CCN1C[C@]2(C)CC[C@H](O)[C@]34C1C(C[C@H]23)[C@@]12CC[C@H](CC14)[C@](O)(COC(=O)c1ccc(OC)c(OC)c1)[C@H]2O (some centres undefined) | -15.2% | – |
| CCC(=O)CCCCC[C@@H]1NC(=O)[C@H]2CCCCN2C(=O)[C@H]([C@@H](C)CC)NC(=O)[C@H](Cc2cn(OC)c3ccccc23)NC1=O | – | 16.7 µM (active) |
